Source: PubChem BioAssay
tim23-1 inh – tim23-1 yeast growth inhibition. S. cerevisiae tim23-1 growth, BacTiter-Glo luminescence, 24 h. inhibition, % at 20 µM. 330,000 tested, 1.3% active;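 active = growth inhibition of the mutant yeast at or above 50%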;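 note: temperature-sensitive mutant grown at 25 °C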
tim10-1 inh – inhibits growth of tim10-1 mutant yeast. S. cerevisiae tim10-1 ts strain growth, BacTiter-Glo, 24 h. inhibition, % at 20 µM. 330,000 tested, 2.2% active. AID 463190;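 active = inhibition of at least 40%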;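 note: mutant grown at 25 °C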
PfHsp90 set2 – inhibits growth of yeast expressing Plasmodium falciparum Hsp90; S. cerevisiae expressing PfHsp90, BacTiter-Glo ATP, 48 h; yeast lacking PDR1 and PDR3 efflux regulators; inhibition, % at 9.4 µM; 310,000 tested, 0.32% active;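 active = every replicate shows inhibition above about 80%, whatever the replicate mean, limit read from the data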
Mot1-301 SUMO – SUMOylation pathway inhibition by Mot1-301 growth rescue; 320,000 tested, 1% active; growth rescue, % at 18.8 µM; AID 2716; S. cerevisiae Mot1-301 growth rescue, ATP luminescence, 38.5C; percent above DMSO median, 100 means doubled;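 active = every valid replicate shows activation above 250% relative to neutral control wells; inactive = the rest, any valid replicate at or below 250%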
TIM10 inh – TIM10 yeast growth inhibition; S. cerevisiae TIM10 strain growth, BacTiter-Glo luminescence, 24 h; inhibition, % at 10 µM; 330,000 tested, 1.4% active; AID 463195;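 active = inhibition of 40% or more at the single tested concentration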;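 note: wild-type TIM10 isogenic control strain grown at permissive 25 °C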
Yeast Mot1 SUMO – yeast SUMO pathway inhibition in dose response | AID 493004 | S. cerevisiae Mot1-301 galactose growth, ATP luminescence, 24 h; -100 = growth of slx-deleted rescue strain | growth activity, percent, % at 42 µM | 2,300 tested, under 10 active | shares compounds with Mot1-301 SUMO;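 active = Signal drops as the depositor expects, and the fitted half-maximal dose is no more than ten times the top valid tested dose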;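 note: more negative values mean stronger growth rescue toward the control strain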
Of the large screens only hits and unclear results are named; the others gave an inactive call (follow-up assays come after a bar, where shown); ! = not active in a repeat. An excerpt weighted towards active compounds, which were near 4.4% of everything screened.

COc1cccc2[nH]c(C(=O)NCC3CCCO3)cc12 (centres undefined)	none
CCOc1ccc(Oc2ccc(C(F)(F)F)cc2NC(=O)C2=COCCO2)cc1	none
CCN1C(=O)/C(=C/c2nc3ccccc3c(=O)[nH]2)c2ccccc21	none (no result: tim23-1 inh, tim10-1 inh, TIM10 inh)
NNC(=O)C1SCCN1S(=O)(=O)c1ccc(Cl)cc1 (centres undefined)	none
COc1cc(/C=C(\NC(=O)c2ccccc2)C(=O)Nc2nccs2)ccc1OC(C)=O	Mot1-301 SUMO 395 | Yeast Mot1 SUMO inactive
CCCCN1C(=O)C(=O)N(CC(=O)N2CCc3ccccc32)C1=O	none
CCOC(=O)C1=C[C@]2(CC)CCCN3CCc4c(n1c1ccccc41)[C@@H]32	Mot1-301 SUMO 617! | Yeast Mot1 SUMO inactive
O=C(NCc1ccco1)C1CC(=O)N(c2cccc(Cl)c2)C1 (centres undefined)	none
Nc1ccc2nc(-c3ccccc3)[nH]c2c1	none
O=C(N/N=C/c1ccccc1)c1[nH]c2ccc(Br)cc2c1-c1ccccc1	Mot1-301 SUMO 491 | Yeast Mot1 SUMO inactive
Cc1oc(-c2ccc(-c3ccccc3)cc2)nc1CN(CCO)C(C)C	none
Cc1ccc(-c2csc(NCCn3c(C)nc4cc(C(F)(F)F)ccc43)n2)cc1	none
c1cncc(-c2nnc(SCc3nc4ccccc4[nH]3)o2)c1	none
CCC(C)(C)NC(=O)C(c1ccc(C)cc1)N(CC1CCCO1)C(=O)CNC(=O)c1cccs1 (centres undefined)	Mot1-301 SUMO 688 | Yeast Mot1 SUMO inactive
CCCNC(=O)Cn1sc2nc(C)cc(C)c2c1=O	Mot1-301 SUMO 423 | Yeast Mot1 SUMO inactive
COc1cc(NC(=O)C2CCCC2)c(OC)cc1Cl	none
COc1cccc(OC)c1C(=O)Nc1ccc2c(c1)N(S(=O)(=O)c1cccs1)CCC2	Mot1-301 SUMO 490 | Yeast Mot1 SUMO inactive
Cc1cccc(C)c1NC(=O)CNC(=O)c1ccc(COc2ccccc2)o1	none
CCC(C)(C(=O)NC1CCCC1)N(C(=O)c1ccccn1)c1ccc(C)cc1 (centres undefined)	Mot1-301 SUMO 653 | Yeast Mot1 SUMO inactive
CSc1ncc2ncn(C3OC(CO)C(O)C3O)c2n1 (centres undefined)	Mot1-301 SUMO active | Yeast Mot1 SUMO inactive
N/C(=N\OC(=O)c1ccc(Cl)c([N+](=O)[O-])c1)c1ccccn1	none (no result: Mot1-301 SUMO)
Cc1ccc(S(=O)(=O)NCCC(=O)N2CCC(C(N)=O)CC2)cc1C	none
CCCOC(=O)C1=C(C)N(C)C(=O)NC1c1cc2c(cc1[N+](=O)[O-])OCO2 (centres undefined)	none
COc1ccc(NC(=O)C2Cc3cc(S(=O)(=O)N4CCCCC4)ccc3N2C(C)=O)cc1Cl (centres undefined)	none
COCCn1c(C)cc(C(=O)CN2C(=O)NC3(CCCCCCC3)C2=O)c1C	Mot1-301 SUMO 667 | Yeast Mot1 SUMO inactive
Brc1ccc(-c2noc3c2-c2nc(-c4ccccc4)sc2CC3)cc1	none
Cc1ccc(-c2nc3cccnc3s2)cc1NS(=O)(=O)c1ccc2c(c1)OCCO2	PfHsp90 set2 89
O=C(C[n+]1ccc(C(=O)N/N=C/c2ccc(Cl)cc2Cl)cc1)c1ccccc1	Mot1-301 SUMO 712 | Yeast Mot1 SUMO inactive
Cc1cc(NC(=O)c2ccc(N3C(=O)CCC3=O)cc2)no1	Mot1-301 SUMO 701 | Yeast Mot1 SUMO inactive
CCc1cc2c(NCCO)ncnc2s1	Mot1-301 SUMO active | Yeast Mot1 SUMO inactive
NS(=O)(=O)c1ccc(CCNC(=O)CN2C(=O)COc3ccc(S(=O)(=O)N4CCCC4)cc32)cc1	none
Oc1c(Br)cc(Br)cc1/C=N/N1CCN(Cc2ccccc2)CC1	Mot1-301 SUMO 842 (no result: tim23-1 inh, tim10-1 inh, TIM10 inh) | Yeast Mot1 SUMO inactive
CCOC(=O)C=C(C(=O)OCC)C(=O)OCC	none (no result: tim23-1 inh, tim10-1 inh, Mot1-301 SUMO, TIM10 inh)
CC(=NNC(=S)N1CCC1)c1ccccn1	PfHsp90 set2 107 (no result: tim23-1 inh, tim10-1 inh, Mot1-301 SUMO, TIM10 inh)
Cn1c(=O)c2ncn(CC(=O)O)c2n(C)c1=O	none
Cc1cccc(-c2cccc(NC(=O)C3CCCN(C(=O)c4csc(C)n4)C3)c2)c1 (centres undefined)	none
S=C(Nc1ccccc1Cl)Nc1ccc(Cl)cc1Cl	none
COc1cccc(/C=N/n2cnc3ccccc32)c1OC	Mot1-301 SUMO 406 (no result: PfHsp90 set2) | Yeast Mot1 SUMO inactive
CC(Sc1nnnn1-c1ccc(O)cc1)C(=O)NC1CCCCC1C (centres undefined)	none
C=CCN1c2ccccc2[C@]23C[C@@H](C(=O)OC)N=C2NC(C(=O)OC)=C(C(=O)OC)[C@H]13	Mot1-301 SUMO 834 (no result: PfHsp90 set2) | Yeast Mot1 SUMO inactive
Oc1ccc(C2=NNC(c3ccc(O)cc3)=NN2)cc1	none
Nc1ccc(S(=O)(=O)NNC(=O)C(=O)NNc2ccccc2)cc1	Mot1-301 SUMO 405 | Yeast Mot1 SUMO inactive
CCOC(=O)c1sc(NC(=O)CSc2n[nH]c(-c3ccc(Cl)cc3Cl)n2)c(C#N)c1C	Mot1-301 SUMO 459 (no result: PfHsp90 set2) | Yeast Mot1 SUMO inactive
N#C/C(=C\c1ccc(N2CCOCC2)o1)c1ccccc1	none
CCCCC(=O)Nc1cc(OC)c(NC(=O)C2CCCCC2)cc1OC	Mot1-301 SUMO 711 (no result: PfHsp90 set2) | Yeast Mot1 SUMO inactive
CC1(OC(=O)C2CCCC2)C(=O)C=C2C=C(c3ccsc3)OC=C2C1=O (centres undefined)	Mot1-301 SUMO 506 | Yeast Mot1 SUMO inactive
O=C(Nc1ccc([N+](=O)[O-])cn1)c1ccc2c(c1)OCO2	Mot1-301 SUMO 605 | Yeast Mot1 SUMO inactive
CCc1cccc(C)c1NC(=O)CSc1nnc(-c2cc3cc(Br)ccc3o2)n1CC	Mot1-301 SUMO active | Yeast Mot1 SUMO inactive
CC(C)C(NC(=O)c1ccccc1)C(=O)N1CCCCCC1 (centres undefined)	none
CC(=O)Nc1sc(C)c(C)c1C(=O)OCC(=O)NC(C)c1ccccc1 (centres undefined)	none (no result: Mot1-301 SUMO)
O=C(NC1CCCC1)C(c1cccs1)N(C(=O)c1ccno1)c1ccccc1 (centres undefined)	Mot1-301 SUMO 815 | Yeast Mot1 SUMO inactive
COc1ccc(C(C)(C)C)cc1NC(=O)COC(=O)CSCc1c(C)noc1C	none (no result: PfHsp90 set2, Mot1-301 SUMO)
CCCc1cc(=O)oc2c3c(c4c(c12)OC(C)(C)C=C4)OC(C)C(C)C3O (centres undefined)	Mot1-301 SUMO 779 | Yeast Mot1 SUMO inactive
Cc1ccccc1Cc1c(C)nc2c(C(=O)N3CCN(Cc4ccc5c(c4)OCO5)CC3)cnn2c1C	none
CCCCn1c(N)c(N(Cc2ccccc2OC)C(=O)c2ccc([N+](=O)[O-])s2)c(=O)[nH]c1=O	none
Cn1c(=NC(=O)COc2ccccc2)sc2cc(F)cc(F)c21	Mot1-301 SUMO 448 (no result: PfHsp90 set2) | Yeast Mot1 SUMO inactive
CCOc1cc(C(=O)N(C)CC(=O)Nc2cccc3ccccc23)ccc1OC	none
Cc1cc(=O)oc2ccc(OC(=O)CC(C)C)cc12	Mot1-301 SUMO 810 | Yeast Mot1 SUMO inactive
